Results filed as inconclusive are left out. A number with no mark means an inactive call. The source made the active and inactive calls. The call rests on the fitted dose curve; in most records, active means well fitted curve in the direction sought with a large enough effect in the repeat runs; inconclusive means weak or mixed curves; inactive means no such curve, though single readings can be large; an effect the other way counts as inactive or inconclusive.
The compounds below were run against Nuclear receptor subfamily 1 group I member 2 (Homo sapiens) (UniProt O75469) (assay: CYP3A4 induction through human pregnane X receptor (PXR) by small molecules, qHTS assay (AID 1346984)). Conditions: DPX-2 HepG2 PXR, CYP3A4-luciferin luminescence, 24 h; series mostly up to 46.1 µM; activation: at the top concentration.
Summary of the method: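 Quantitative HTS in DPX-2 cells, i.e. HepG2 transfected with PXR response element and CYP3A4-promoter luciferase. Compounds in DMSO incubated 24hr at 37C; then P450-Glo CYP3A4 substrate, 3uM final, 3hr; One-Glo luminescence.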
Further: nearly all actives have a fitted effect of over 40% in size.
On the % scale 0 is the no-effect control and ±100 the full control effect.

| Compound | activation [%] |
| --- | --- |
| O=P(O)(O)CP(=O)(O)O | -2.59 |
| Cc1cc(-c2ccc(N=Nc3ccc4c(S(=O)(=O)O)cc(S(=O)(=O)O)c(N)c4c3O)c(C)c2)ccc1N=Nc1ccc2c(S(=O)(=O)O)cc(S(=O)(=O)O)c(N)c2c1O | -15.9 |
| CCCCCCCCCCCC[n+]1ccc2ccccc2c1 | -35 |
| C[C@@H]1C(=O)NC2=Nc3cccc(Cl)c3CN21 | 11.7 |
| Cc1cccc(C)c1NC(=O)C1CCCCN1C (stereo unspecified) | 6.14 |
| NC(=O)[C@H]1O[C@@H](O)[C@H](O)[C@@H](O)[C@@H]1O | -1.69 |
| CCC(NC(C)C)C(O)c1ccc(O)c(O)c1 (stereo unspecified) | -1.08 |
| Cc1ccc(C(C)(C)c2ccc(C)cc2)cc1 | 0.626 |
| COc1cc2c(cc1O)CCN[C@]21CS[C@@H]2c3c(OC(C)=O)c(C)c4c(c3[C@H](COC1=O)N1[C@@H]2[C@H]2c3c(cc(C)c(OC)c3O)C[C@@H]([C@@H]1O)N2C)OCO4 | -16.3 |
| CC(=O)OCC1=C(C(=O)O)N2C(=O)[C@@H](NC(=O)Cc3ccccc3)[C@H]2SC1 | -3.75 |
| FC(F)(F)COCC(F)(F)F | -1.37 |
| CO/N=C(\C(=O)N[C@@H]1C(=O)N2C(C(=O)O)=C(CSc3cnns3)CS[C@H]12)c1csc(N)n1 | -5.52 |
| O=C(O)[C@H]1CN(C/C=C/P(=O)(O)O)CCN1 | -16.1 |
| CC[C@H]1OC(=O)C[C@@H](O)[C@H](C)[C@@H](O[C@@H]2O[C@H](C)[C@@H](O[C@H]3C[C@@](C)(O)[C@@H](O)[C@H](C)O3)[C@H](N(C)C)[C@H]2O)[C@@H](CC=O)C[C@@H](C)C(=O)/C=C/C(C)=C/[C@@H]1CO[C@@H]1O[C@H](C)[C@@H](O)[C@@H](OC)[C@H]1OC | -3.75 |
| CC1(C)S[C@@H]2[C@H](NC(=O)[C@H](N)c3ccc(O)cc3)C(=O)N2[C@H]1C(=O)O | 11.4 |
| CC(C)C[C@H](NC(=O)[C@@H](COC(C)(C)C)NC(=O)[C@H](Cc1ccc(O)cc1)NC(=O)[C@H](CO)NC(=O)[C@H](Cc1c[nH]c2ccccc12)NC(=O)[C@H](Cc1cnc[nH]1)NC(=O)[C@@H]1CCC(=O)N1)C(=O)N[C@@H](CCCN=C(N)N)C(=O)N1CCC[C@H]1C(=O)NNC(N)=O | -5.26 |

The compounds below were run against Nuclear receptor subfamily 1 group I member 2 (Homo sapiens) (UniProt O75469) (assay: Human pregnane X receptor (PXR) activation by small molecules, qHTS assay (AID 1346985; further: potency means the concentration at half of the fitted maximal effect)). Conditions: DPX-2 HepG2 CYP3A4-luciferase, 24 h; series mostly up to 38.3 µM; activation: at the top concentration.
Summary of the method: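 DPX-2 cells (HepG2 co-transfected with a PXR response element and a CYP3A4-promoter luciferase construct) were seeded at 2,000 per well, rested 5 hr at 37C, then exposed to DMSO-dissolved compounds for 24 hr. Activation was read as luciferase luminescence.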

| Compound | activation | Potency |
| --- | --- | --- |
| CCC(=O)OC(OP(=O)(CCCCc1ccccc1)CC(=O)N1C[C@H](C2CCCCC2)C[C@H]1C(=O)O)C(C)C (stereo partly specified) | 12.6% | – |
| NC(=O)c1cc[n+](CC2=C(C(=O)O)N3C(=O)[C@@H](NC(=O)C(c4ccccc4)S(=O)(=O)[O-])[C@H]3SC2)cc1 (stereo partly specified) | 7.82% [at 17.1 µM] | – |
| FC(F)(F)C(F)(F)C(F)(F)C(F)(F)C(F)(F)F | -13.5% | – |
| O=C(O)/C=C/C(=O)Nc1ccc(S(=O)(=O)Nc2nccs2)cc1 | -1.51% | – |
| O=C(O)Cc1nn(Cc2ccc(Br)cc2F)c(=O)c2ccccc12 | -2.97% | – |
| CCCCCCCCCCCCCCCCCCOCC(COP(=O)([O-])OCC[N+](C)(C)C)OC (stereo unspecified) | -5.13% | – |
| CN[C@@H]1[C@@H](O[C@H]2O[C@H](CO)[C@@H](N)[C@H](O)[C@H]2O)O[C@H]2C[C@@H](N)[C@@H](O[C@H]3[C@H](O)[C@@H](O)[C@H](N)C[C@@H]3N)O[C@@H]2[C@@H]1O | -2.56% [at 17.1 µM] | – |
| CCCCCCCCCCCCCC(=O)OCC(COP(=O)([O-])OCC[N+](C)(C)C)OC(=O)CCCCCCCCCCCCC (stereo unspecified) | -0.171% | – |
| C=N[C@@H](C(=O)N[C@@H]1C(=O)N2[C@@H]1SC(C)(C)[C@@H]2C(=O)O)c1ccccc1 | -6.98% | – |
| CCOC(=O)[C@H](CCc1ccccc1)N[C@@H](C)C(=O)N1[C@H](C(=O)O)C[C@H]2CCCC[C@@H]21 | 14.1% | – |
| C/C=C/C1=C(C(=O)O)N2C(=O)[C@@H](NC(=O)[C@H](N)c3ccc(O)cc3)[C@H]2SC1 | -2.57% | – |
| N=C(N)n1cccn1 | 0.271% | – |
| O=C(O)COc1ccc(C(=O)c2cccs2)c(Cl)c1Cl | – | inactive |
| O=C1CCC(c2ccccc2)(C2CCN(Cc3ccccc3)CC2)C(=O)N1 (stereo unspecified) | – | 5.62 µM (active) |
| CC[C@@H](C(=O)[C@@H](C)[C@@H](O)[C@H](C)CCc1ccc(C)c(O)c1C(=O)O)[C@H]1O[C@](CC)([C@H]2CC[C@](O)(CC)[C@H](C)O2)C[C@@H]1C | – | 8.91 µM (active) |
| CN1C(=O)C[C@@H](C(=O)N[C@@H](Cc2cnc[nH]2)C(=O)N2CCC[C@H]2C(N)=O)NC1=O | -6.65% | – |
| CC(C)OC(=O)Nc1ccc2nc(-c3cscn3)[nH]c2c1 | – | 5.01 µM (active) |
| CC(=O)Nc1ccc(OC(C)=O)cc1 | -6.34% | – |
| CC1(C)S[C@@H]2[C@H](N3C(=O)C(c4ccccc4)NC3(C)C)C(=O)N2[C@H]1C(=O)O (stereo partly specified) | -2.7% | – |
| CC/C=C\C/C=C\C/C=C\C/C=C\C/C=C\CCCC(=O)O | -12.6% | – |

| Compound | activation | Potency |
| --- | --- | --- |
| CC(C)=CCC/C(C)=C/CC/C(C)=C/CC/C(C)=C/CC1=C(C)C(=O)c2ccccc2C1=O | 22.8% | – |
| CC(C)CCC[C@@H](C)[C@H]1CC[C@H]2[C@@H]3CC[C@@H]4C[C@H](O)CC[C@]4(C)[C@H]3CC[C@]12C | -4.19% | – |
| O=C1c2c(O)cccc2[C@H]([C@@H]2O[C@H](CO)[C@@H](O)[C@H](O)[C@H]2O)c2cc(CO)cc(O)c21 | 12.3% | – |
| NC(=O)CC[C@@H]1NC(=O)[C@H](Cc2ccccc2)NC(=O)[C@H](Cc2ccc(O)cc2)NC(=O)[C@@H](N)CSSC[C@@H](C(=O)N2CCC[C@H]2C(=O)N[C@@H](CCCN=C(N)N)C(=O)NCC(N)=O)NC(=O)[C@H](CC(N)=O)NC1=O | -1.48% | – |
| O=P(O)(O)CP(=O)(O)O | 15.4% | – |
| Cc1cc(-c2ccc(N=Nc3ccc4c(S(=O)(=O)O)cc(S(=O)(=O)O)c(N)c4c3O)c(C)c2)ccc1N=Nc1ccc2c(S(=O)(=O)O)cc(S(=O)(=O)O)c(N)c2c1O | -9.24% | – |
| CCCCCCCCCCCC[n+]1ccc2ccccc2c1 | -11.2% | – |
| C[C@@H]1C(=O)NC2=Nc3cccc(Cl)c3CN21 | 3.77% | – |
| Cc1cccc(C)c1NC(=O)C1CCCCN1C (stereo unspecified) | 1.7% | – |
| NC(=O)[C@H]1O[C@@H](O)[C@H](O)[C@@H](O)[C@@H]1O | -3.53% | – |
| CCC(NC(C)C)C(O)c1ccc(O)c(O)c1 (stereo unspecified) | -2.43% | – |
| Cc1ccc(C(C)(C)c2ccc(C)cc2)cc1 | -0.94% | – |
| COc1cc2c(cc1O)CCN[C@]21CS[C@@H]2c3c(OC(C)=O)c(C)c4c(c3[C@H](COC1=O)N1[C@@H]2[C@H]2c3c(cc(C)c(OC)c3O)C[C@@H]([C@@H]1O)N2C)OCO4 | -8.51% | – |
| CC(=O)OCC1=C(C(=O)O)N2C(=O)[C@@H](NC(=O)Cc3ccccc3)[C@H]2SC1 | 1.83% | – |
| FC(F)(F)COCC(F)(F)F | 2.23% | – |
| CO/N=C(\C(=O)N[C@@H]1C(=O)N2C(C(=O)O)=C(CSc3cnns3)CS[C@H]12)c1csc(N)n1 | -7.63% | – |
| O=C(O)[C@H]1CN(C/C=C/P(=O)(O)O)CCN1 | 4.11% | – |
| CC[C@H]1OC(=O)C[C@@H](O)[C@H](C)[C@@H](O[C@@H]2O[C@H](C)[C@@H](O[C@H]3C[C@@](C)(O)[C@@H](O)[C@H](C)O3)[C@H](N(C)C)[C@H]2O)[C@@H](CC=O)C[C@@H](C)C(=O)/C=C/C(C)=C/[C@@H]1CO[C@@H]1O[C@H](C)[C@@H](O)[C@@H](OC)[C@H]1OC | -1.37% | – |
| CC1(C)S[C@@H]2[C@H](NC(=O)[C@H](N)c3ccc(O)cc3)C(=O)N2[C@H]1C(=O)O | 8.56% | – |
| CC(C)C[C@H](NC(=O)[C@@H](COC(C)(C)C)NC(=O)[C@H](Cc1ccc(O)cc1)NC(=O)[C@H](CO)NC(=O)[C@H](Cc1c[nH]c2ccccc12)NC(=O)[C@H](Cc1cnc[nH]1)NC(=O)[C@@H]1CCC(=O)N1)C(=O)N[C@@H](CCCN=C(N)N)C(=O)N1CCC[C@H]1C(=O)NNC(N)=O | -7.17% | – |

— PubChem BioAssay (Tox21)
